Laboratory results published in PubChem BioAssay (EPA / NIEHS).
Inconclusive results are not listed. The source made the active and inactive calls. Rule for the calls: active = hit-call score of the fitted dose curve at least 0.9, where 1 is the maximum; inconclusive = response in the unintended direction; inactive = score below 0.9.

Key:
[1] = Tanguay_ZF_120hpf_MORT_legacy: (Legacy) Oregon State University Tanguay Lab 120 Hour Post-fertilization zebrafish Assay for Mortality (AID 2283633)
In short: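 Static waterborne exposure from 6 to 120 hpf at 28C of single dechorionated wild-type (5D) embryos per well, 0.64% DMSO final. Death recorded present/absent by brightfield at 24 and 120 hpf.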

[2] = Tanguay_ZF_120hpf_YSE_legacy: (Legacy) Oregon State University Tanguay Lab 120 Hour Post-fertilization zebrafish Assay for Yolk Sac Edema (AID 2283634)
In short: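 Presence or absence of yolk sac edema was recorded at 120 hpf in surviving larvae. These were wild-type Tropical 5D embryos, chorion removed at 4 hpf, held in static exposure at 28C from 6 hpf with 0.64% DMSO vehicle.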

[3] = Tanguay_ZF_120hpf_AXIS_legacy: (Legacy) Oregon State University Tanguay Lab 120 Hour Post-fertilization zebrafish Assay for Body Axis Malformation (AID 2283635)
In short: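 Binary scoring of axis defects at 120 hpf under brightfield, fitted positive versus DMSO. Tropical 5D embryos, chorion removed by pronase at 4 hpf, were singly exposed in sealed, dark plates at 28C from 6 hpf; DMSO 0.64% final.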

[4] = Tanguay_ZF_120hpf_EYE_legacy: (Legacy) Oregon State University Tanguay Lab 120 Hour Post-fertilization zebrafish Assay for Eye Malformation (AID 2283636);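 note: binary presence or absence of eye malformation scored by brightfield in 120 hpf larvae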
In short: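 Dechorionated wild-type Tropical 5D zebrafish embryos were exposed statically from 6 hpf, one per well, to 120 hpf at 28C in sealed, foil-covered plates with 0.64% DMSO. Eye malformation was scored present/absent by brightfield microscopy against DMSO controls.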

[5] = Tanguay_ZF_120hpf_SNOU_legacy: (Legacy) Oregon State University Tanguay Lab 120 Hour Post-fertilization zebrafish Assay for Snout Malformation (AID 2283637)
In short: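 Tropical 5D wild-type zebrafish embryos, dechorionated with pronase at 4 hpf, were exposed singly from 6 hpf to 120 hpf statically at 28C in 0.64% DMSO. Snout malformation was scored present/absent by brightfield microscopy, fitted against DMSO.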

[6] = Tanguay_ZF_120hpf_JAW_legacy: (Legacy) Oregon State University Tanguay Lab 120 Hour Post-fertilization zebrafish Assay for Jaw Malformation (AID 2283638)
In short: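 Binary jaw-malformation call at 120 hpf by brightfield microscopy. Embryos (Tropical 5D strain, chorion removed at 4 hpf) were dosed statically at 6 hpf, one per well, at 28C with 0.64% DMSO. Embryos that died were not scored.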

[7] = TOX21_p53_BLA_p5_viability: Viability Assessment in the Tox21 HCT-116 p53 Agonism Beta-lactamase Assay, Phase 5 (AID 2283600)
In short: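 After the 460/530 nm beta-lactamase measurement, the wells received an ATP-detection luciferase reagent; signal was read 30 min later at RT. Compound treatment lasted 16 h on cells pre-incubated 5 h post-seeding.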

[8] = target: Cellular tumor antigen p53 (Homo sapiens) (UniProt P04637); test: TOX21_p53_BLA_p5_ratio: Tox21 HCT-116 p53 Agonism Beta-lactamase Assay, Ratio, Phase 5 (AID 2283599)
Cellular tumor antigen p53 (Homo sapiens), sequence (P04637 whole entry, looked up): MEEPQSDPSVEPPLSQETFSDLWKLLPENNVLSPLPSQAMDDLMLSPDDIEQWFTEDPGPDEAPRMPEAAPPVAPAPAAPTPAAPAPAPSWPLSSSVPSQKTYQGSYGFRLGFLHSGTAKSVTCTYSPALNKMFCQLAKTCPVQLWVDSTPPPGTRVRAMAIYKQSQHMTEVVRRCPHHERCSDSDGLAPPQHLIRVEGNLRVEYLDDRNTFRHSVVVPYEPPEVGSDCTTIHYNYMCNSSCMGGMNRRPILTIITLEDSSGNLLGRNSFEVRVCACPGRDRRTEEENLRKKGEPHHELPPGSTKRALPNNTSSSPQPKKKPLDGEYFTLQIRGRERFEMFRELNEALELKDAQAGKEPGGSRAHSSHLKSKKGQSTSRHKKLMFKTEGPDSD
In short: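 HCT-116 cells carrying a p53-inducible beta-lactamase reporter were seeded at 4000 cells/well and dosed after 5 h with compound in DMSO (217-fold dilution). After 16 h at 37C, CCF4-AM substrate was added for 2 h, and the 460/530 nm emission ratio was scored as gain-of-signal versus DMSO.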

[9] = target: Cellular tumor antigen p53 (Homo sapiens) (UniProt P04637); test: TOX21_p53_BLA_p4_ratio: Tox21 HCT-116 p53 Agonism Beta-lactamase Assay, Ratio, Phase 4 (AID 2283601)
In short: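 HCT116 cells carrying an inducible beta-lactamase reporter were plated at 4000 cells/well, rested 5 h, then exposed to compounds in DMSO (217-fold dilution) for 16 h at 37C. CCF4-AM substrate was loaded 2 h at room temperature; 460/530 nm emission ratio scored gain-of-signal versus DMSO.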

Measured: outcome

CCCCCCCCCCCCCCC
inactive: [1] | [2] | [3] | [4] | [5] | [6]

OCC(CO)(CBr)CBr
inactive: [1] | [2] | [3] | [4] | [5] | [6]

CC(C)(O)C(=O)c1ccccc1
inactive: [7]

CCC(=O)O
inactive: [8] | [9]

CCN(CC)CC
inactive: [8] | [7] | [9]

Clc1ccc(Nc2nnc(Cc3ccncc3)c3ccccc23)cc1
inactive: [8] | [9]

Cc1[nH]nc2c1N=C(c1ccccc1Cl)c1cc([N+](=O)[O-])ccc1N2
inactive: [1] | [2] | [3] | [5] | [6]

CC(=O)Nc1ccc(O)cc1
inactive: [1] | [2] | [3] | [4] | [5] | [6]

CC(C)(C)c1ccc(CCC=O)cc1
inactive: [8] | [9]

COC(=O)CC(C(C)=O)C(=O)OC (stereo unspecified)
inactive: [8] | [7] | [9]

CS(=O)(=O)c1ccc([C@@H](CC2CCCC2)C(=O)Nc2cnccn2)cc1Cl
inactive: [1] | [2] | [3] | [4] | [5] | [6]

CN(Cc1cnc2nc(N)nc(N)c2n1)c1ccc(C(=O)N[C@@H](CCC(=O)O)C(=O)O)cc1
inactive: [1] | [2] | [3] | [4] | [5] | [6]

N=C(N)c1ccc(OCCCCCOc2ccc(C(=N)N)cc2)cc1
inactive: [1] | [2] | [3] | [4] | [5] | [6]

CCC1CO1 (stereo unspecified)
inactive: [7] | [9]
